Data from PubChem BioAssay AID1159580 (chemical genetic matrix, 2015).
“And” between values parts separate entries of the source, which are not always exact repeats. Equal values may be shown once. The campaign covered roughly 5,500 compounds. About 2,000 (36%) were called active. Another 18% or so got no clear call; they are omitted. No stated cut-off is given here; in the data, active means normalized growth mostly below about 0.91 (no sharp cut-off); inconclusive means no clear call, values can overlap the other calls; inactive means mostly above about 0.92. Some of the results follow.

Experiment: chemical genetic growth profiling, strain panel (AID 1159580);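 further: tested at 20 µM; growth read once vehicle control cultures reached saturation at 30 °C; 1 = growth at the plate median or of vehicle wells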
Conditions: S. cerevisiae deletion strains, growth OD

Measured: normalized growth

CC(C)NCC(O)c1ccc2ccccc2c1 (stereo not drawn)
inactive: locus YAL013W, strain DEP1, stronger effect = lower value 1.02 | locus YAL021C, strain ccr4, stronger effect = lower value 0.992 | locus YAL026C, strain drs2, stronger effect = lower value 1.01 | locus YAL030W, strain snc1, stronger effect = lower value 1 | locus YBL061C, strain skt5, stronger effect = lower value 0.998 | locus YBR009C, strain hhf1, stronger effect = lower value 0.985 | locus YBR021W, strain FUR4, stronger effect = lower value 1.02 | locus YBR023C, strain chs3, stronger effect = lower value 1 | locus YBR171W, strain sec66, stronger effect = lower value 1 | locus YBR229C, strain ROT2, stronger effect = lower value 1.01 | locus YBR231C, strain swc5, stronger effect = lower value 0.99 | locus YBR279W, strain paf1, stronger effect = lower value 0.998 | locus YCL011C, strain gbp2, stronger effect = lower value 1 | locus YCL016C, strain dcc1, stronger effect = lower value 1 | locus YCL029C, strain bik1, stronger effect = lower value 0.999 | locus YCL061C, strain MRC1, stronger effect = lower value 1.01 | locus YCL069W, strain vba3, stronger effect = lower value 1 | locus YCR088W, strain abp1, stronger effect = lower value 1.01 | locus YDL005C, strain med2, stronger effect = lower value 0.999 | locus YDL035C, strain GPR1, stronger effect = lower value 1.02 | locus YDL040C, strain nat1, stronger effect = lower value 0.987 | locus YDL074C, strain BRE1, stronger effect = lower value 1.04 | locus YDL101C, strain DUN1, stronger effect = lower value 1.01 | locus YDL134C, strain PPH21, stronger effect = lower value 1.02 | locus YDL185W, strain tfp1, stronger effect = lower value 1 | locus YDL192W, strain arf1, stronger effect = lower value 1 | locus YDR001C, strain nth1, stronger effect = lower value 1 | locus YDR069C, strain doa4, stronger effect = lower value 0.987 | locus YDR101C, strain arx1, stronger effect = lower value 1.01 | locus YDR137W, strain rgp1, stronger effect = lower value 0.987 | locus YDR159W, strain sac3, stronger effect = lower value 0.971 | locus YDR162C, strain NBP2, stronger effect = lower value 1.03 | locus YDR195W, strain ref2 0.966 | locus YDR297W, strain sur2, stronger effect = lower value 0.998 | locus YDR318W, strain mcm21, stronger effect = lower value 0.992 | locus YDR334W, strain swr1, stronger effect = lower value 1 | locus YDR335W, strain msn5, stronger effect = lower value 0.999 | locus YDR388W, stronger effect = lower value 0.994 | locus YDR392W, strain spt3, stronger effect = lower value 0.918 | locus YDR502C, strain sam2, stronger effect = lower value 0.995 | locus YEL003W, strain gim4, stronger effect = lower value 1.01 | locus YEL037C, strain rad23, stronger effect = lower value 1 | locus YEL061C, strain CIN8 (second series), stronger effect = lower value 0.996 | locus YEL061C, strain CIN8, stronger effect = lower value 1 | locus YER015W, strain faa2, stronger effect = lower value 0.992 | locus YER016W, strain bim1, stronger effect = lower value 0.997 | locus YER110C, stronger effect = lower value 0.994 | locus YER111C, strain swi4, stronger effect = lower value 1 | locus YER155C, strain BEM2 (second series), stronger effect = lower value 0.998 | locus YER155C, strain BEM2, stronger effect = lower value 1.01 | locus YER167W, strain BCK2, stronger effect = lower value 1.01 | locus YFR010W, strain ubp6, stronger effect = lower value 1 | locus YGL078C, strain dbp3, stronger effect = lower value 0.992 | locus YGL086W, strain mad1, stronger effect = lower value 1 | locus YGL167C, strain pmr1, stronger effect = lower value 1 | locus YGL173C, strain kem1, stronger effect = lower value 0.999 | locus YGL227W, strain vid30, stronger effect = lower value 0.992 | locus YGL240W, strain doc1, stronger effect = lower value 0.995 | locus YGL248W, strain PDE1, stronger effect = lower value 1.01 | locus YGL253W, strain hxk2, stronger effect = lower value 0.998 | locus YGR135W, strain pre9, stronger effect = lower value 0.983 | locus YGR252W, strain gcn5, stronger effect = lower value 0.973 | locus YHR013C, strain ard1, stronger effect = lower value 0.952 | locus YHR027C, strain rpn1, stronger effect = lower value 1 | locus YHR030C, strain SLT2, stronger effect = lower value 1.01 and 1.02 | locus YHR079C, strain IRE1 (second series), stronger effect = lower value 0.99 | locus YHR079C, strain IRE1, stronger effect = lower value 1.02 | locus YHR094C, strain hxt1, stronger effect = lower value 0.99 | locus YHR129C, strain ARP1, stronger effect = lower value 1.02 | locus YHR142W, strain chs7, stronger effect = lower value 1 | locus YHR200W, strain rpn10, stronger effect = lower value 0.994 | locus YIL066C, strain RNR3, stronger effect = lower value 1.02 | locus YIL073C, strain SPO22, stronger effect = lower value 1.01 | locus YIL125W, strain kgd1, stronger effect = lower value 0.999 | locus YIR030C, strain dcg1, stronger effect = lower value 0.998 | locus YJL092W, strain hpr5, stronger effect = lower value 1.01 | locus YJL095W, strain BCK1 (second series), stronger effect = lower value 0.999 | locus YJL095W, strain BCK1, stronger effect = lower value 1.02 and 1.03 | locus YJL115W, strain asf1, stronger effect = lower value 0.996 | locus YJL129C, strain trk1, stronger effect = lower value 1.01 | locus YJL134W, strain LCB3, stronger effect = lower value 1 | locus YJL154C, strain vps35, stronger effect = lower value 0.992 | locus YJL164C, strain tpk1, stronger effect = lower value 1 | locus YJL166W, strain qcr8, stronger effect = lower value 1 | locus YJL168C, strain set2, stronger effect = lower value 0.991 | locus YJL187C, strain SWE1 (second series), stronger effect = lower value 1.03 | locus YJL187C, strain SWE1, stronger effect = lower value 1 | locus YJR043C, strain POL32, stronger effect = lower value 1.05
